Most compounds without a hit are left out; they make up all but 0.88% or so of the library.
ERG-DNA inh: qHTS for Small Molecule Inhibitors of the ERG Ets/DNA interaction | fluorescence polarization, His-ERG Ets domain / labelled DNA | Potency, µM (top dose mostly 76.9 µM), for the others: at the highest dose FP activity, negative = inhibition, hits mostly inhibitors | hit rate 0.028% among 370,000; active means well fitted inhibition curve with a large enough effect in the polarisation, with a control signal flat; inconclusive means small, poorly fitted or top-dose-only effect, or effect the other way, or a change in a side signal; inactive means no such curve, though single readings can be large or run the other way; the % refers to the polarisation;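 further: polarization taken with two DNA probes labelled with fluorescein and Texas red; % of control where 0% means no effect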
Target sequence (P11308 whole entry, looked up, the tested form may be a part): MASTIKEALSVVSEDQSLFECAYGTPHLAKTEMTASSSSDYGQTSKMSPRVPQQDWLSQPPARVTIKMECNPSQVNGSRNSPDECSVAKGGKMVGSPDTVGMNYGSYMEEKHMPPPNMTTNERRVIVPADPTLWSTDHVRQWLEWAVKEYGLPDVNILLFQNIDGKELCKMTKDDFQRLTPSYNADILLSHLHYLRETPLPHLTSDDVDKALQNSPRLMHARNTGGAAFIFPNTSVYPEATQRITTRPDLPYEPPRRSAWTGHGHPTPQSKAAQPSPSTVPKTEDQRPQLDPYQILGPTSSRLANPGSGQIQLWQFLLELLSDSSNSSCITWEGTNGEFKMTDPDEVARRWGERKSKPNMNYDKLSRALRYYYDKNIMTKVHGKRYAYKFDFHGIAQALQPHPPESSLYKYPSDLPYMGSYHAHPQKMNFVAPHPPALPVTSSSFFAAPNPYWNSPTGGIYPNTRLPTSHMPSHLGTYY
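His-tagged ERG Ets domain (1 uM in the protein solution; 300mM KCl, 50mM Tris-HCl, 1mM EDTA, 1mM DTT, pH 7.5) received compound, then a probe mix of 5 nM fluorescein-DNA and 100nM Texas-615-DNA. Fluorescence polarization was read for both dyes.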
BLM helicase inh: qHTS Assay for Inhibitors of Bloom's syndrome helicase (BLM); RecQ-like DNA helicase BLM (Homo sapiens), P54132; recombinant BLM DNA unwinding, fluorescence dequenching; Potency, µM (titrated, usually from 56.1 µM), for the others: top-dose activity change, negative = inhibition, most hits filed as inhibitors; hit rate 0.2% among 350,000;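 further: plate controls were vehicle for no effect and no enzyme for full effect; nearly all actives have a fitted effect of over 35% in size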
APEX1 inh: qHTS Assay for Inhibitors of the Human Apurinic/apyrimidinic Endonuclease 1 (APE1). hit rate 0.35% among 350,000. Potency, µM (top dose mostly 65.8 µM), for inactives: top-dose activity change, negative = inhibition, usual class: inhibitors. DNA repair nuclease/redox regulator APEX1 (Homo sapiens), P27695. recombinant APE1, TAMRA/BHQ-2 abasic DNA cleavage fluorescence;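 further: plate controls were vehicle for no effect and reference inhibitor for full effect; nearly all actives have a fitted effect of over 55% in size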
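APE1 at 0.75 nM final was preincubated with compound 15 min at room temperature, then 50 nM double-stranded THF abasic-site substrate (5'-TAMRA/3'-BHQ-2) was added. Fluorescence (ex 525/em 598 nm) was read kinetically; third-minus-first read gave activity.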
KAT2A inh: qHTS Assay for Inhibitors of GCN5L2 | Potency, µM (series often up to 58.9 µM), for the others: top-dose activity change, negative = inhibition, most hits filed as inhibitors | AID 504327, 2011 | hit rate 0.21% among 390,000 | GCN5L2 HAT assay, ThioGlo1 CoA-SH fluorescence; further: on the % scale 0 is the no-effect control and ±100 the full control effect
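Compounds, pin-transferred from DMSO stocks, meet 20nM GCN5L2 for 15 min before the reaction begins with H3(1-25) peptide (75uM) and acetyl-CoA (70uM). Thiol-reactive ThioGlo1 reports CoA release over 20 min at room temperature.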
RECQ1 helicase: qHTS Assay for Inhibitors of RecQ-Like Dna Helicase 1 (RECQ1) | ATP-dependent DNA helicase Q1 (Homo sapiens), P46063 | RECQ1 DNA unwinding, red fluorescence kinetic read | Potency, µM (doses to about 57.3 µM), without a hit: at the highest dose activity, negative = inhibition, hits mostly inhibitors | hit rate 0.54% among 240,000;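 further: plate controls were vehicle for no effect and no enzyme for full effect; nearly all actives have a fitted effect of over 30% in size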
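50 nM RECQ1T1 preincubated 15 min with compound in Tris pH 8.0 buffer with MgCl2, DTT, Tween-20 and 2.5 ug/ml poly(dI-dC); started with 200 nM TAMRA/BHQ-2 forked duplex and 2 mM ATP. Unwinding read as fluorescence (525/598 nm), two reads 2 h apart.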
WRN inhibitor: qHTS for Inhibitors of WRN Helicase; Bifunctional 3'-5' exonuclease/ATP-dependent helicase WRN (Homo sapiens), Q14191; hit rate 0.46% among 360,000; WRN helicase unwinding, fluorescent forked duplex, kinetic; Potency, µM (doses to about 114 µM), for inactives: at the highest dose activity change, negative = inhibition, most hits filed as inhibitors; AID 651768, 2012; further: on the % scale 0 is the no-effect control and ±100 the full control effect; nearly all actives have a fitted effect of over 55% in size
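Screening of the MLSMR collection measured strand separation of a quenched forked DNA duplex (100 nM) by 20 nM WRN with 2 mM ATP, all final. Compounds were preincubated with enzyme 15 min at room temperature.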
* marks the source's active call; other numbers are inactive results; i = inactive; u = inconclusive; x = no result given; ! = not active in a repeat; [ ] = another dose, or the depositor's remark. Unless noted, the call rests on the fitted dose curve; in most records, active means well fitted curve in the direction sought with a large enough effect; inconclusive means small, poorly fitted or top-dose-only effect, or another doubt; inactive means no such curve, though single readings can be large; an effect the other way counts as inactive or inconclusive. Potency means the concentration at half of the fitted maximal effect.

SMILES	ERG-DNA inh	BLM helicase inh	APEX1 inh	KAT2A inh	RECQ1 helicase	WRN inhibitor
Cc1csc(NC(=O)CSc2sc3c(O)cc(=O)[nH]c3c2C#N)n1	5%	-18%	8%	-12%	x	40µM*
O=C1N/C(=C/c2ccc(N3CCOCC3)o2)C(=O)N1c1ccccc1	9%	1%	-2%	-5%	3%	u
CCOC(=O)c1ccc(NC(=O)CSc2nccn2-c2ccc(OCC)cc2)cc1	13%	-16%	x	-2%	x	x
CCCCCCCC/C=C\CCCCCCCC(=O)O	-3%	u	u	32µM*!	-6%	x
COc1ccc(NC(=O)c2ccco2)cc1NC(=O)c1cccc(C)c1OC	7%	-14%	x	-9%	x	x
Cc1cc(O)c(Sc2ncn[nH]2)cc1NS(=O)(=O)c1ccc(Cl)cc1	-23%[15.4 µM]	x	46%	-6%	x	0%
COc1cc(C2CC(=O)Nc3cc4c(cc32)OCCO4)cc(OC)c1O (centres undefined)	-3%	-3%	x	-9%	x	x
COc1ccc(S(=O)(=O)Nc2ccccc2)cc1	17%	x	x	x	x	-34%
Cc1cc(/C=N/O)c(C)n1-c1ccccc1	-5%	0%	-1%	0%	-3%	-1%
O=[N+]([O-])c1cc(CN2CCCC2)c2cccnc2c1O	6%	u	3.5µM*	-26%	u	u
CCOC(=O)c1c(-n2c(C)cc(C=O)c2C)sc2c1CCCC2	-5%	-7%	0%	5%	-4%	-5%
COc1cccc(-n2c(C)c3c(OC)cccc(=O)c3c2C)c1	1%	-8%	-6%	-4%	-11%	-20%
O=C(C#Cc1ccccc1)c1cccc([N+](=O)[O-])c1	x	-10%	-4%	0%	-9%	18µM*
COc1ccc(CNc2ccnc(-c3ccccc3CN(C)C)n2)c(OC)c1	x	4%	u	-9%	i	x
CC1=[N+](C)c2c(ccc3cccnc23)C1(C)C	125%	36%	u	1%	u	56µM*
FC(F)(F)c1cccc(Cl)c1	x	x	1%	x	-12%	x
Cc1ccccc1NC1=C/C(=N\S(=O)(=O)c2cccs2)c2ccccc2C1=O	-9%	20µM*	-8%	-2%	-4%	-12%[57.1 µM]
CC(C)N(C1=CC(=O)OC12CCCCC2)C(C)C	2%	-9%	4%	-7%	-11%	1%
Cc1ccc(S(=O)(=O)C=CS(=O)(=O)c2ccc(C)cc2)cc1	x	x	x	x	x	-19%
C#CCOCCOCCOCCNc1nc(N2CCN(C(=O)[C@H](Cc3cc4ccccc4[nH]3)n3cc([C@@H](N)CC(C)C)nn3)CC2)nc(N2CCN(C(=O)[C@H](Cc3cc4ccccc4[nH]3)n3cc([C@@H](N)CC(C)C)nn3)CC2)n1	7%	22µM*	4%	-3%	u	-19%
Cc1ccc(S(=O)(=O)SCCCSS(=O)(=O)c2ccc(C)cc2)cc1	8%	x	x	x	x	50µM*
C/C=C(/CC[C@@H](C)[C@H]1CCC2C3=CC[C@H]4[C@H](C)[C@@H](O)CC[C@]4(C)C3CC[C@@]21C)C(C)C (some centres undefined)	x	-5%	x	u	i	x
CCCCC1=CC2=C(c3ccco3)C(=O)C(C)(OC(=O)c3ccc(OC)cc3)C(=O)C2=CN1Cc1ccc(OC)cc1 (centres undefined)	x	-1%[12.4 µM]	-1%[12.4 µM]	-7%	2%	x
CCOc1ccc(Sc2cc(C(=O)NCCCOC)c3ccccc3n2)cc1	-1%	-11%	x	-14%	x	x
O=c1oc2cc(O)c(Cl)cc2c2ccccc12	-4%	5%	3%	2%	3%	-22%
SMILES	ERG-DNA inh	BLM helicase inh	APEX1 inh	KAT2A inh	RECQ1 helicase	WRN inhibitor
O=C(O)c1cccc(Cn2c(Cl)c(/C=N/Nc3ccccc3)sc2=O)c1	61%	u	18%	u	32µM*	-15%[11.6 µM]
CCC(=O)OCC(=O)[C@@]1(OC(=O)CC)[C@H](C)C[C@H]2[C@H]3[C@H]([C@@H](O)C[C@@]21C)[C@@]1(C)C=CC(=O)C=C1C[C@H]3Cl	x	x	-3%[21 µM]	x	x	x
CN(C)CC1CC/C(=C\c2ccc(O)cc2)C1=O (centres undefined)	x	x	x	x	x	11µM*
O=C1/C(=C/c2ccco2)SC(=S)N1CCC(=O)N1CCCCC1CCO (centres undefined)	1%	-15%	-14%	-21%	x	56µM*
NS(=O)(=O)c1ccc(NC(=O)Cn2nc(C(=O)O)c3ccccc3c2=O)cc1	0%	1%	-6%	1%	x	-1%
COc1ccc(CNC(=O)c2cccc(N3CCCS3(=O)=O)c2)cc1OC	-1%	-4%	x	-2%	x	x
COc1ccc(C2=NS(=O)(=O)N(C)C(C(=O)Nc3cc(C)ccc3O)=C2)cc1OC	0%	-9%	-1%	35µM*!	x	-9%
CC(C)[C@H](NC(=O)[C@@H]1CSC2c3ccccc3C(=O)N21)C(=O)NCc1ccco1 (some centres undefined)	1%	-1%	6%	-5%	x	6%
Oc1ccc(COCc2ccccc2)c2cccnc12	-11%	3%	3%	25µM*!	-16%	10%
Cn1c(-c2ccsc2)c(-c2cccs2)c2cc(Br)ccc21	-14%	x	-4%	20µM*	x	-4%
COc1ccc(CN2C(=O)/C(=C/c3ccc(-c4ccc(Cl)c(C(=O)O)c4)o3)SC2=S)cc1	x	2%	u	-9%	-16%	x
O=C(O)c1ccccc1Nc1cccc(OCc2ccc3ccccc3n2)c1	u	-12%	-18%	28µM*	i	7%
O=C1c2c(O)cc(O)cc2O[C@H](c2ccc(O)c(O)c2)[C@@H]1O	x	-8%	u	-6%	18µM*	x
CC(C)(C)c1nn(-c2ccccc2)c2[nH]c(=O)c(CNc3ccc4c(c3)OCCO4)cc12	x	-13%	u	35µM*	-5%	-23%
NNc1nc2c(Cl)c(Cl)ccc2s1	-10%	-27%	3.2µM*	-25%	-27%	u

High-throughput results from PubChem BioAssay.
